# Pf growth 96h – P. falciparum growth inhibition at 96 hour, primary screen for plastid delayed-death inhibitors; P. falciparum luciferase reporter growth, 96 h; Potency, µM (series often up to 28.7 µM), for the others: top-dose activity change, negative = inhibition, usual class: inhibitors; hit rate 6.9% among 320,000; AID 504834; note: potency is the fitted concentration of half-maximal effect; % is set by controls: 0 for no effect and ±100 for the full control effect
#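 Parasite growth measured via integrated firefly luciferase reporter in P. falciparum. Infected erythrocytes at 2% hematocrit, 0.05% parasitemia final were treated 96 hours at 37 C under 5% CO2, and luminescence was read.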
# CHX counter – affects cycloheximide protein synthesis inhibition readout, counter-screen | cell reporter, cycloheximide protein synthesis inhibition counterscreen | max response, % | hit rate 12% among 300,000; in the data active = max response mostly above about 13%, no sharp cut-off; inactive = mostly below about 14%; note: read at 38.3 µM for the half of the compounds with a filed dose; 0% is about no effect
# HCMV antiviral – inhibitors of human cytomegalovirus | HFF cells, HCMV-luciferase reporter, 72 h; hits give low values | activity change, negative = inhibition, % at 57.5 µM | hit rate 4.5% among 410,000; in the data active = activity change below about -60%; inconclusive = no clear call, values can overlap the other calls; inactive = above about -39%; note: % is set by controls: 0 for no effect and ±100 for the full control effect
#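 Two compound doses tested in HFFs infected with HCMV-luciferase, MOI 1 PFU/cell, 72 h at 37C. Lysate luminescence read with OneGlo; data normalized against buffer-only and 10uM Salinomycin inhibitor controls.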
# Pf growth 48h – inhibits P. falciparum growth in the first generation, 48 h; P. falciparum luciferase growth in erythrocytes, 48 h; hit rate 5.9% among 310,000; Potency, µM (highest dose often 28.7 µM), for the others: top-dose activity change, negative = inhibition, usual class: inhibitors; AID 504832; note: potency is the fitted concentration of half-maximal effect; % is set by controls: 0 for no effect and ±100 for the full control effect
#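 Read-out is firefly luciferase luminescence from an integrated reporter in P. falciparum, so falling signal marks reduced parasite growth. Infected erythrocytes were at 2% hematocrit and 0.1% parasitemia (final) in Albumax-supplemented RPMI 1640.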
# Shiga toxin inh – Shiga toxin inhibition; Vero cells, Shiga toxin protein synthesis inhibition reporter; hit rate 9.2% among 290,000; AID 2315; inhibition, % at 38.7 µM; in the data active = inhibition mostly above about 28%, no sharp cut-off; inactive = mostly below about 43%; note: 0% is about no effect
# HCV inhibitor – inhibitors of hepatitis C virus infection; Huh7.5.1 HCVcc-Cre infection, luciferase reporter, 44 h; Potency, µM (top dose mostly 41.8 µM), inactives show top-dose activity change, negative = inhibition, hits mostly inhibitors; hit rate 3.4% among 340,000; AID 651820; note: potency is the fitted concentration of half-maximal effect; % is set by controls: 0 for no effect and ±100 for the full control effect
#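 Whole-lifecycle infectious HCVcc-Cre system; cells 1,000/well, compound then virus (~0.5 moi) added 4 h after plating, 44 h culture. Luciferase read 15 sec following 15 min substrate incubation, room temp.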
# * marks the source's active call; other numbers are inactive results; u = inconclusive; x = no result shown; + = active, no number; [ ] = another dose, or the depositor's remark. Only some compounds are listed: those with a hit (about 21% of all), similar ones and a draw of the others. Unless noted, calls come from the whole dose curve; as a rule, active = well fitted inhibition curve with a large enough effect; inconclusive = small, poorly fitted or top-dose-only effect, or another doubt; inactive = no such curve, though single readings can be large or run the other way.
SMILES,Pf growth 96h,CHX counter,HCMV antiviral,Pf growth 48h,Shiga toxin inh,HCV inhibitor
O=C(Nc1ccccc1)Nc1ccc(Nc2ccccc2)cc1,x,x,40,x,x,3%
O=C(Nc1ccc2c(c1)OCCO2)C(c1cc2ccccc2o1)N1CCC(Cc2ccccc2)CC1 (stereo unspecified),x,x,-6,x,x,x
CC(C)c1ccc(/C=N/NC(=O)c2c(Cl)cnn2C)cc1,161%,46*,11,218%,+,u
NS(=O)(=O)c1ccc(CCNC(=O)CNC(=O)c2ccc(F)cc2)cc1,33%,-8,-6,15%,-5,31%
Cc1ccc2[nH]c(=O)c(CN(Cc3ccco3)C(=O)N3CCOCC3)cc2c1,u,1,-39,-2%,-7,-2%
CC(=O)NC1CSCC1OC(C)=O (stereo unspecified),9.3µM*,-6,21,0%,-11,15%
O=C(OCc1ccccc1)/C(=C/c1cccc2ccccc12)NC(=O)c1ccccc1,u,0,-10,6.6µM*,17,-7%
Cc1ccccc1C(=O)Nc1cc(-c2cc(C(C)(C)C)oc2C)nn1C,u,-1,-63*,-17%,-6,u
O=C(CCCN1C(=O)/C(=C\c2cccs2)SC1=S)Nc1ccc(O)cc1,57%,10,-99*,-21%,28,u
COc1ccc(S(=O)(=O)N(C)c2ccc(C(=O)N3CCN(c4ccccc4)CC3)cc2)cc1OC,u,-2,19,15µM*,20,u
C/C(=N/NC(=O)c1ccoc1C)c1ccc(NC(=O)C2CCCC2)cc1,20%,58*,49,85%,65*,42%
CCCc1cc(=O)oc2cc(OCC(=O)NCCN3CCOCC3)c(Cl)cc12,x,x,-79*,x,x,x
Cc1onc(-c2ccccc2Cl)c1C(=O)O/N=C(\N)c1cccc([N+](=O)[O-])c1,x,x,-14,x,x,x
CN(C)CCCN(C(=O)c1ccc(S(=O)(=O)N2CCc3ccccc32)cc1)c1nc2c(Cl)cccc2s1,u,-3,-4,u,11,-27%
Cc1cc2oc(=O)cc(CN(C)Cc3ccccc3)c2cc1C(C)C,u,-1,-32,13µM*,-7,8.9µM*
COc1ccc(C(=O)Nc2ccc(C)cn2)cc1S(=O)(=O)N1CCCc2ccccc21,u,x,u,12µM*,x,4.5µM*
COc1ccc2cc(C(=O)C3CCCN(Cc4cnc(C)s4)C3)ccc2c1 (stereo unspecified),u,5,-78*,u,-5,11µM*
Cc1c(C(=O)N2CCC(C)CC2)c(S(=O)(=O)Nc2cccc(C#N)c2)c(C)n1C,x,x,59,x,x,x
COC(=O)C(C)(C)ONC(=O)Nc1ccc(C)cc1,18%,21*,21,52%,43*,9%
C/C(=N\NC(=O)c1c(Br)cnn1C)c1ccc(NC(=O)c2ccc(F)cc2)cc1,94%,43*,u,20%,86*,u
Cc1c(C2Nc3ccccc3C2C)[nH]c2ccccc12 (stereo unspecified),x,x,-85*,x,x,x
Cc1ccnn1CCC(=O)N1CCCC(Nc2ccc(F)c(F)c2)C1 (stereo unspecified),12µM*,-2,-12,0%,17,0%
CN(C)CC(=O)N1c2ccccc2Sc2ccc(Cl)cc21,-14%,1,-64*,-12%,-16,u
COC(=O)C1=NN(C(=O)c2ccccc2)C(C)(O)C1 (stereo unspecified),-24%,1,-4,x,13,9%
CCN(Cc1ccccc1)C(=O)c1c(C)oc2ncn(C)c(=O)c12,x,x,-4,x,x,x
SMILES,Pf growth 96h,CHX counter,HCMV antiviral,Pf growth 48h,Shiga toxin inh,HCV inhibitor
CCN(CC)c1ccc(C(=O)NC(=S)N2CCN(Cc3ccc4c(c3)OCO4)CC2)cc1,40%,2,-8,0%,-14,11µM*
COc1ccc(C2NCc3ccccc3-n3cccc32)cc1 (stereo unspecified),-3%,-5,-28,x,-18,-9%
Cc1ccc(NC(=O)c2cc(S(=O)(=O)N3CCCCC3)ccc2N2CCOCC2)cc1S(=O)(=O)N(C)C,x,x,u,x,x,-19%
CCCC(=O)C1=C(c2cccc(OC)c2)N(C(=O)CCC)n2c(C)nnc2S1,x,x,-95*,x,x,x
CCCSCCCNC(=O)c1ccc(Cn2c(=O)c3cccn3c3cccnc32)cc1,x,x,-15,x,x,x
COc1ccc(OC)c(C(c2nnnn2CCc2ccccc2)N2CCN(c3ccccc3)CC2)c1 (stereo unspecified),x,-2,-12,9.3µM*,1,u
COc1ccc(C(C(=O)NC(C)(C)C)n2c(=O)c(-c3cc4ccccc4[nH]3)nc3ccccc32)cc1 (stereo unspecified),x,x,21,x,x,x
COc1cc(S(=O)(=O)N2CCCCC2)ccc1NC(C)=O,22%,7,-21,x,-6,2%
Nc1ccccc1C(=O)/C=C/c1ccc2c(c1)OCO2,73%,69*,-71*,221%,116*,-2%[8.37 µM]
COc1ccc(NC(=O)C2Cc3c(-c4cccc(C(C)=O)c4)ccnc3O2)cc1OC (stereo unspecified),x,x,-92*,x,x,x
COc1ccc([C@@H]2C(C(=O)N3CCCC3)CC(=O)N2C(=O)CCc2ccccc2)cc1 (stereo partly specified),x,x,-3,x,x,x
Cc1ccc(C2(C)NC(=O)N(CC(=O)N3c4ccccc4NC(=O)CC3C)C2=O)cc1 (stereo unspecified),u,x,-14,-19%,x,11%
O=S(=O)(c1ccccc1)N1CCN=C1SCc1cccc(Cl)c1,12µM*,-5,u,u,-2,u
O=C(Nc1ccc(NC(=O)c2cc3ccccc3o2)cc1)c1ccccc1,x,x,3,x,x,x
CCCCCCCCCCN1CCOCCOCCN(CCCCCCCCCC)CCOCCOCC1,x,-2,x,x,-2,x
CN1CCO[C@H](c2ccccc2)c2ccccc2C1,-17%[12.8 µM],x,x,-4%[12.8 µM],x,x
Cc1nc(C(=O)NNC(=O)Nc2ccccc2)cs1,25%,13*,13,9%,18,11%
CCCCCCC1CCC(C(=O)NC(C(=O)O)C(C)C)CC1 (stereo unspecified),x,x,14,x,x,x
COc1ccc(CNC(=O)C2CCN(S(=O)(=O)N3CCC(C)CC3)CC2)c(OC)c1,x,x,-36,x,x,x
CC(Oc1ccccc1)C(=O)N/N=C/c1ccccn1 (stereo unspecified),u,14,25,-8%,0,17%
Cc1onc(-c2cccc(Cl)c2Cl)c1C(=O)O/N=C(\N)c1ccc([N+](=O)[O-])o1,10µM*,9.1*,-28,u,32,u

# Assay outcomes: PubChem, National Center for Advancing Translational Sciences (NCATS)
